Screen size: about 2,000 compounds; fewer than 10 were called active. The list is a sample of the results. Values without a mark were called inactive.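 How the source made its calls: active means compounds that quench the bead-bound fluorescent RNA probe, cutting fluorescence to under half of the solvent control; inactive means the rest.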
Test: bead-bound FAM aptamer signal quenchers – biochemical, single point, cherry pick 1, flow cytometry, artefact control for GRK2 RNA aptamer inhibitor project, confirmation (AID 504580);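 further: counterscreen run without GRK2 so only probe quenching by compound is measured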
Conditions: Carboxyfluorescein RNA aptamer on beads, flow cytometry quenching; at 10 µM; active compounds read low

| SMILES | fluorescence response (% of DMSO) |
| --- | --- |
| Cc1nc(C(=O)NCc2ccccc2)sc1C1(C)CC(c2cccnc2)=NO1 (stereo not drawn) | 97.1% |
| Cc1ccc(S(=O)(=O)CCC(=O)Nc2nnc(CC(C)C)s2)cc1 | 99.8% |
| COCCCNC(=O)CNC(=O)c1nn(-c2ccc(OC)cc2)c(=O)c2ccccc12 | 96.3% |
| CC(C)CN(C(=O)c1cccc(S(=O)(=O)N2CCCCC2)c1)C1CCS(=O)(=O)C1 (stereo not drawn) | 102% |
| O=c1[nH]c(SCc2ccccc2)nnc1-c1ccccc1 | 98.2% |
| CCCc1nc2ccccc2c(=O)n1NC(=O)c1c(O)c2ccccc2[nH]c1=O | 101% |
| O=C1C2N=NN(CC(=O)N3N=C(c4cccc5ccccc45)CC3c3ccccc3)C2C(=O)N1c1ccccc1 (stereo not drawn) | 91.2% |
| C/C(=N\OCC(=O)O)c1ccc(Cl)cc1 | 101% |
| Cn1c(=O)c2c(nc(N3CCOCC3)n2CCNC2=NCCC2)n(C)c1=O | 99.8% |
| O=C(CCNC(=O)c1ccccc1)NN=Cc1ccc(Br)o1 | 96.6% |
| CSc1ccc(/C=C2\NC(=O)NC2=O)cc1 | 95.8% |
| O=C(COC(=O)c1ccc(F)cc1F)Nc1ncccn1 | 95.8% |
| CN(CC(=O)Nc1ccc(N2CCOCC2)cc1)CC(=O)Nc1ccccc1[N+](=O)[O-] | 101% |
| O=C(Oc1ccc(Br)cc1)c1cccnc1 | 96.7% |
| CCOc1ccccc1C(=O)NCc1ccco1 | 96% |
| COc1ccc(Nc2nc(-c3cccnc3)nc3ccccc23)cn1 | 101% |
| COc1cc(C(=O)NCc2ccc3c(c2)cc(C)n3C)cc(OC)c1OC | 96.5% |
| CCOC(=O)C1CCCN(Cc2nc(N)nc(Nc3ccc(C)cc3)n2)C1 (stereo not drawn) | 80% |
| O=C(c1cnn(-c2ccc(Cl)cc2)c1)c1ccccc1O | 101% |
| Cc1ccccc1CN1CCN(CC(=O)NCc2ccccn2)C1=O | 101% |
| O=C(NCC12CC3CC(C1)CC(CNC(=O)N1CCCC1)(C3)C2)N1CCCC1 | 98.2% |
| CCCCn1nc(C(=O)OCC(=O)Nc2sccc2C(N)=O)c2ccccc2c1=O | 99.8% |
| O=C(CCS(=O)(=O)c1ccc(Br)cc1)NCCc1ccc(Cl)cc1 | 102% |
| Cc1ccc(-c2nn(-c3ccccc3)cc2/C=C2\SC(=S)N(CCCCCC(=O)O)C2=O)o1 | 136% |
| CCN1/C(=C\c2ccc3ccccc3[n+]2CC)Sc2cc(C)ccc21 | 173% |
| COC(=O)N/N=C/c1ccc(/C=N/NC(=O)OC)cc1 | 100% |
| O=C(c1ccc(Cl)cc1)c1ccc(OCC(O)CN2CCCCC2)cc1 (stereo not drawn) | 101% |

| SMILES | fluorescence response (% of DMSO) |
| --- | --- |
| CSc1nc2ccccc2c(=O)n1Cc1ccc(F)cc1 | 100% |
| Cc1nc(Nc2ccccc2F)c2nnn(Cc3ccccc3Cl)c2n1 | 99.8% |
| COc1ccc(-n2nc(C(=O)NCC(=O)N3CCCCCC3)c3ccccc3c2=O)cc1Cl | 105% |
| O=S(=O)(Nc1ccc(-c2ccc(N3CCOCC3)nn2)cc1)c1cc(Cl)ccc1Cl | 108% |
| C=C(C)C(=O)Nc1cccc(C2=NOC3(C2)C[C@H](C(N)=O)N(C(=O)C(c2ccccc2)c2ccccc2)C3)c1 (stereo partly drawn) | 102% |
| Cc1ccc(N2C(=O)C3N=NN(CC(=O)N4N=C(c5cccc6ccccc56)CC4c4ccccc4)C3C2=O)cc1 (stereo not drawn) | 101% |
| CC(=O)c1ccc(OCC(O)CN2CCN(S(=O)(=O)c3cccc(Br)c3)CC2)cc1 (stereo not drawn) | 142% |
| CCN1C(=O)[C@H]2[C@@H](c3ccc(-c4ccc(OC)cc4)cc3)N[C@@](Cc3ccccc3)(C(=O)OC)[C@H]2C1=O | 96.4% |
| COc1cc(C(=O)OCC(=O)N(CC(C)C)C2CCS(=O)(=O)C2)ccc1OCC(C)C (stereo not drawn) | 91.4% |
| O=C(NNc1ncnc2c1cnn2-c1ccccc1)c1ccco1 | 97.9% |
| O=C(Nc1nnc(-c2ccccc2)o1)c1cccc(S(=O)(=O)N2CCOCC2)c1 | 101% |
| CCOCCCNC(=O)C(NC(=O)CNC(=O)c1ccccc1)c1ccc(OC)cc1 (stereo not drawn) | 96% |
| O=C(NCc1ccccc1Cl)c1ccc2c(=O)n(CC3CCCO3)c(=S)[nH]c2c1 (stereo not drawn) | 95.6% |
| CNS(=O)(=O)c1cccc(C(=O)NCC2CCCCC2)c1 | 101% |
| COc1ccc(Nc2cc(Sc3ccc(OC)cc3)ncn2)cc1 | 101% |
| CC(C)Cn1c(CN(Cc2ccccc2)Cc2ccccc2)nc2c1c(=O)n(C)c(=O)n2C | 98% |
| CCC(=C/c1sc2ccc3ccccc3c2[n+]1C)/C=C1\Sc2ccc3ccccc3c2N1C | 10.7% (active) |
| O=C(O)c1ccc2c(c1)C(=O)N(c1ccc(/C=C/C(=O)c3ccccc3)cc1)C2=O | 99.8% |
| Nc1ccc2nc3c(=O)[nH]c(=S)[nH]c3nc2c1 | 83.9% |
| NC(=O)C1CCN(C(=O)c2ccc3c(=O)n(Cc4cccc(Br)c4)c(=S)[nH]c3c2)CC1 | 98.1% |
| O=C(Nc1ccc(-c2nnc(-c3ccccc3)o2)cc1)c1ccc(Br)o1 | 98.8% |
| O=C(NC(=O)c1cc(OCC(F)(F)F)ccc1OCC(F)(F)F)Nc1ccccc1 | 103% |
| CN(Cc1ccccc1)C(=O)c1cccc(C(=O)N(C)Cc2ccccc2)c1 | 101% |
| COc1cccc(CN(C)CC(=O)Nc2sc3c(c2C#N)CCC3)c1 | 99.9% |
| COC(=O)c1ccc(C)c(NC(=O)C2CC(=O)N(C3CCCC(C)C3C)C2)c1 (stereo not drawn) | 94.9% |
| COc1ccc(N2CCN(C(CNS(=O)(=O)c3ccc(C)cc3)c3ccccc3)CC2)cc1 (stereo not drawn) | 98.2% |
